Data taken from article PMC12864922, “TDP-43 directly inhibits mRNA accumulation in neurites through modulation of mRNA stability”.
Whole data set: some 9,900 sequences, median “r (bound/input frequency ratio)” near 0.7, cut for the highest 2% near 6.5. What follows is part of a selection rich in the highest values, with near analogues and random picks from the rest.

B1: ENSMUSG00000042529.244|Kcnj12|181:185 (ssRNA)
RNA: GGGAGUUCUACAGUCCGACGAUCGCUUCGAUAUCCGCAUGCUAAGAUAGGCUGGCUCCCAGGCACCUUGCUUCAGAUUCCAUGCUAAUUUCUAAUCUAGGAGAUUCCCCUAGGACCCGCUGCAGAGGCAUGGGCUCCUCUGUGGUCCUGGCCAGACCUCUGCCCCCAAAUCUCACUGACUGUUCUAGCCUUGGCCUUGGGGCCUAAGGGUGCAUUCAGCCUGGCACACCUUACCUGCCACUCACCUCUCUAUCUAGUUGUCGAGUCUAGGGAAGGGCAGAGGGUGGGUCCUGGCCACUGGGUGCUCUUGCGGUCGCACUAGUGUGGAAUUCUCGGGUGUCAAGG
B2: ENSMUSG00000031028.132|Tub|108:112;184:189 (ssRNA)
RNA: GGGAGUUCUACAGUCCGACGAUCGCUUCGAUAUCCGCAUGCUAGGGGAUGAUAGGAGUCAUCCAGUAGACUCCCUACAUCAGGGCUCUCAGCAGCCCCAGCACAACACCUAUGACACACACACAGGAUCUAGGUCACCAUUCAAGUAAUGCAUACCUUCAGGAAGAAUGUCCUCUCUGGGAAGACUCAGCUCCCAUUAUUGCCAGCAUGCCAUGAUCAGUGAGGGCACACACCCAUGCUUAGGGGGAUGGCGCAGGGUGAGGGGAGCAGAGGAUAUUUUAGGGCCACAAGAGCUCAGAGGUAGCUCUUGCGGUCGCACUAGUGUGGAAUUCUCGGGUGUCAAGG
B3: ENSMUSG00000032194.60|Kank2 (ssRNA)
RNA: GGGAGUUCUACAGUCCGACGAUCGCUUCGAUAUCCGCAUGCUAAGGGGGGGCAAGAAGAGAAAAUACUGUAUUCUUGAGUCAUUGUUAGGGGAUGGGAGGGGUCAGAAUUCAGUUGCUAAAUUUGAAUGUCACUGGAAUGUUACAGUGUCUAUUGUCUCCUCAUCUUUACAGCAGGUCUCCACAAAGCCUGCUCACCACCCUUUGUCACCUCAUUUCAUUGUCUAGUGUACAAUAGGGUCUUGUCCACUGCCCUCCACCUCCAGACUGUGUCUUCAGGGCCUGGGGUGUCUCUUGUGAUUGCUCUCUUGCGGUCGCACUAGUGUGGAAUUCUCGGGUGUCAAGG
B4: ENSMUSG00000061578.444|Ksr2 (ssRNA)
RNA: GGGAGUUCUACAGUCCGACGAUCGCUUCGAUAUCCGCAUGCUAAAUCCUUCAAGACAGAAGUUUCAGAGGGGAUAGUUCCUUCUAACCUUGUACUGGGACAUCAUCUAUGUCCCCAUCCCCAGAGCUGAAUUAGAGACACCAAGUAGCCUCUUGGGUUGUUUUGUGGGGUGUUCCCCUUGCUGGUCAAAGGAGUGGAAAGCCACCUUGCUGUAAAUGCUCUUGUUUUCUGUAGCAAUCUUGAACUCUUUUUUUUUUUUGUUCGUUUGUUUGUUUGUUUGUUUGUUUGUUUUUUCAAGACAGGGCUCUUGCGGUCGCACUAGUGUGGAAUUCUCGGGUGUCAAGG
B5: ENSMUSG00000058297.15|Spock2 (ssRNA)
RNA: GGGAGUUCUACAGUCCGACGAUCGCUUCGAUAUCCGCAUGCUAAGGCUACAUCUGGUAGAUAGCCCUCGACGGCCUCGGCAGGCCAGGGUGCCGACGGCCAGAAAGACAGGCCAGAAGAGACCUGGACAACAGCAGGCAACUUAGCAAAUGGAUCCGGAAGUCAGUGCGGAGGACCCUGGCUCCAGUGGGGGAGGACUGGGGAGUGUGGCUUGUGUGUAUGUGUGAUAUGAGAUGUGUGUGUAUGAUGUGAGAUGUGAGUGUGUGAUGUGAGAUGUGUGUAUGUGAGAUGUGUGUGUGUGUGUCUCUUGCGGUCGCACUAGUGUGGAAUUCUCGGGUGUCAAGG
B6: ENSMUSG00000058297.16|Spock2 (ssRNA)
RNA: GGGAGUUCUACAGUCCGACGAUCGCUUCGAUAUCCGCAUGCUACAUCUGGUAGAUAGCCCUCGACGGCCUCGGCAGGCCAGGGUGCCGACGGCCAGAAAGACAGGCCAGAAGAGACCUGGACAACAGCAGGCAACUUAGCAAAUGGAUCCGGAAGUCAGUGCGGAGGACCCUGGCUCCAGUGGGGGAGGACUGGGGAGUGUGGCUUGUGUGUAUGUGUGAUAUGAGAUGUGUGUGUAUGAUGUGAGAUGUGAGUGUGUGAUGUGAGAUGUGUGUAUGUGAGAUGUGUGUGUGUGUGUGUGUGUCUCUUGCGGUCGCACUAGUGUGGAAUUCUCGGGUGUCAAGG
B7: ENSMUSG00000058297.11|Spock2|185:189;193:206;215:226;240:246;255:260 (ssRNA)
RNA: GGGAGUUCUACAGUCCGACGAUCGCUUCGAUAUCCGCAUGCUAUGAGGCGGGUGAGGCAGAUGAUGGAGGCUACAUCUGGUAGAUAGCCCUCGACGGCCUCGGCAGGCCAGGGUGCCGACGGCCAGAAAGACAGGCCAGAAGAGACCUGGACAACAGCAGGCAACUUAGCAAAUGGAUCCGGAAGUCAGUGCGGAGGACCCUGGCUCCAGUGGGGGAGGACUGGGGACACACGCUACACACAUACACACAUAUGAGAACACACACAUACAUGUGAGAUGUGACACACACAUGUGAGAACACACCUCUUGCGGUCGCACUAGUGUGGAAUUCUCGGGUGUCAAGG
B8: ENSMUSG00000058297.15|Spock2|161:165;169:182;191:202;216:222;231:240;246:260 (ssRNA)
RNA: GGGAGUUCUACAGUCCGACGAUCGCUUCGAUAUCCGCAUGCUAAGGCUACAUCUGGUAGAUAGCCCUCGACGGCCUCGGCAGGCCAGGGUGCCGACGGCCAGAAAGACAGGCCAGAAGAGACCUGGACAACAGCAGGCAACUUAGCAAAUGGAUCCGGAAGUCAGUGCGGAGGACCCUGGCUCCAGUGGGGGAGGACUGGGGACACACGCUACACACAUACACACAUAUGAGAACACACACAUACAUGUGAGAUGUGACACACACAUGUGAGAACACACAUACUGAGAACACACACACACACACUCUUGCGGUCGCACUAGUGUGGAAUUCUCGGGUGUCAAGG
B9: ENSMUSG00000058297.14|Spock2|167:171;175:188;197:208;222:228;237:246;252:260 (ssRNA)
RNA: GGGAGUUCUACAGUCCGACGAUCGCUUCGAUAUCCGCAUGCUAUGAUGGAGGCUACAUCUGGUAGAUAGCCCUCGACGGCCUCGGCAGGCCAGGGUGCCGACGGCCAGAAAGACAGGCCAGAAGAGACCUGGACAACAGCAGGCAACUUAGCAAAUGGAUCCGGAAGUCAGUGCGGAGGACCCUGGCUCCAGUGGGGGAGGACUGGGGACACACGCUACACACAUACACACAUAUGAGAACACACACAUACAUGUGAGAUGUGACACACACAUGUGAGAACACACAUACUGAGAACACACACACUCUUGCGGUCGCACUAGUGUGGAAUUCUCGGGUGUCAAGG
B10: ENSMUSG00000058297.16|Spock2|155:159;163:176;185:196;210:216;225:234;240:260 (ssRNA)
RNA: GGGAGUUCUACAGUCCGACGAUCGCUUCGAUAUCCGCAUGCUACAUCUGGUAGAUAGCCCUCGACGGCCUCGGCAGGCCAGGGUGCCGACGGCCAGAAAGACAGGCCAGAAGAGACCUGGACAACAGCAGGCAACUUAGCAAAUGGAUCCGGAAGUCAGUGCGGAGGACCCUGGCUCCAGUGGGGGAGGACUGGGGACACACGCUACACACAUACACACAUAUGAGAACACACACAUACAUGUGAGAUGUGACACACACAUGUGAGAACACACAUACUGAGAACACACACACACACACACACACUCUUGCGGUCGCACUAGUGUGGAAUUCUCGGGUGUCAAGG
B11: ENSMUSG00000058297.2|Spock2|239:243;247:260 (ssRNA)
RNA: GGGAGUUCUACAGUCCGACGAUCGCUUCGAUAUCCGCAUGCUAUGAGGAAGAAAAGGAGACAGAAGAGGCAGGGGAGGAGGCCGAGGAGGAGGAGGGUGAGGCGGGUGAGGCAGAUGAUGGAGGCUACAUCUGGUAGAUAGCCCUCGACGGCCUCGGCAGGCCAGGGUGCCGACGGCCAGAAAGACAGGCCAGAAGAGACCUGGACAACAGCAGGCAACUUAGCAAAUGGAUCCGGAAGUCAGUGCGGAGGACCCUGGCUCCAGUGGGGGAGGACUGGGGACACACGCUACACACAUACACACCUCUUGCGGUCGCACUAGUGUGGAAUUCUCGGGUGUCAAGG
B12: ENSMUSG00000058297.11|Spock2 (ssRNA)
RNA: GGGAGUUCUACAGUCCGACGAUCGCUUCGAUAUCCGCAUGCUAUGAGGCGGGUGAGGCAGAUGAUGGAGGCUACAUCUGGUAGAUAGCCCUCGACGGCCUCGGCAGGCCAGGGUGCCGACGGCCAGAAAGACAGGCCAGAAGAGACCUGGACAACAGCAGGCAACUUAGCAAAUGGAUCCGGAAGUCAGUGCGGAGGACCCUGGCUCCAGUGGGGGAGGACUGGGGAGUGUGGCUUGUGUGUAUGUGUGAUAUGAGAUGUGUGUGUAUGAUGUGAGAUGUGAGUGUGUGAUGUGAGAUGUGUGCUCUUGCGGUCGCACUAGUGUGGAAUUCUCGGGUGUCAAGG
B13: ENSMUSG00000058297.3|Spock2|233:237;241:254 (ssRNA)
RNA: GGGAGUUCUACAGUCCGACGAUCGCUUCGAUAUCCGCAUGCUAAGAAAAGGAGACAGAAGAGGCAGGGGAGGAGGCCGAGGAGGAGGAGGGUGAGGCGGGUGAGGCAGAUGAUGGAGGCUACAUCUGGUAGAUAGCCCUCGACGGCCUCGGCAGGCCAGGGUGCCGACGGCCAGAAAGACAGGCCAGAAGAGACCUGGACAACAGCAGGCAACUUAGCAAAUGGAUCCGGAAGUCAGUGCGGAGGACCCUGGCUCCAGUGGGGGAGGACUGGGGACACACGCUACACACAUACACACAUAUGACUCUUGCGGUCGCACUAGUGUGGAAUUCUCGGGUGUCAAGG
B14: ENSMUSG00000058297.14|Spock2 (ssRNA)
RNA: GGGAGUUCUACAGUCCGACGAUCGCUUCGAUAUCCGCAUGCUAUGAUGGAGGCUACAUCUGGUAGAUAGCCCUCGACGGCCUCGGCAGGCCAGGGUGCCGACGGCCAGAAAGACAGGCCAGAAGAGACCUGGACAACAGCAGGCAACUUAGCAAAUGGAUCCGGAAGUCAGUGCGGAGGACCCUGGCUCCAGUGGGGGAGGACUGGGGAGUGUGGCUUGUGUGUAUGUGUGAUAUGAGAUGUGUGUGUAUGAUGUGAGAUGUGAGUGUGUGAUGUGAGAUGUGUGUAUGUGAGAUGUGUGUGUCUCUUGCGGUCGCACUAGUGUGGAAUUCUCGGGUGUCAAGG

These binders were tested against TDP-43 (Homo sapiens, UniProt Q13148 1-414) (assay: RNA Bind-n-Seq with designed 260-mer pool; 25 mM Tris-HCl, 150 mM KCl, 3 mM MgCl2, BSA (printed 500 mg/mL), 20 units/mL SUPERase IN; pH not stated; 500 nM RNA pool, 1 h, 4 C; TDP-43 5, 50, 500 nM; high values mean tight binding). Settings: protein: recombinant; tags: SBP (GST cleaved off with PreScission; pGEX-GST-SBP).
How it was run: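 For each oligo, R gives binding as its mapped-read-normalized abundance after pulldown divided by its abundance in input. Bead-captured SBP-tagged TDP-43 (5, 50 or 500 nM) was incubated with 500 nM of an in vitro-transcribed 260-nt 3′ UTR oligo pool for 1 h at 4 °C in 25 mM Tris-HCl, 150 mM KCl, 3 mM MgCl2, BSA and SUPERase IN on streptavidin beads. Washed, biotin-eluted RNA was reverse transcribed, PCR-amplified and sequenced.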

Sequence of TDP-43 (Q13148 whole entry): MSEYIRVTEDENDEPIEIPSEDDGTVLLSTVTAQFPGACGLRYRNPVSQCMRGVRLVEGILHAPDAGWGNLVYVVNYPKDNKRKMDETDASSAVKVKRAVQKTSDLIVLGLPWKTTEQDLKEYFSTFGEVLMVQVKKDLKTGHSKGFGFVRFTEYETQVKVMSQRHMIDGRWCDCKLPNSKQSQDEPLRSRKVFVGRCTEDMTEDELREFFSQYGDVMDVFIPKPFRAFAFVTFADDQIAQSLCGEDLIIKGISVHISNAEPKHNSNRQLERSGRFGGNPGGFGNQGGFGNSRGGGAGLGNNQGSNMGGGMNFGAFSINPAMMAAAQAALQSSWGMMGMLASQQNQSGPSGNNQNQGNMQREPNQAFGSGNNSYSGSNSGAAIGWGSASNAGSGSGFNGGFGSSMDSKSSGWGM

| Binder | binding signal |
| --- | --- |
| B1 | 1.24 R (bound/input frequency ratio) |
| B2 | 0.891 R (bound/input frequency ratio) |
| B3 | 2.47 R (bound/input frequency ratio) |
| B4 | 2.36 R (bound/input frequency ratio) |
| B5 | 7.97 R (bound/input frequency ratio) |
| B6 | 7.85 R (bound/input frequency ratio) |
| B7 | 2.53 R (bound/input frequency ratio) |
| B8 | 2.53 R (bound/input frequency ratio) |
| B9 | 1.95 R (bound/input frequency ratio) |
| B10 | 2.54 R (bound/input frequency ratio) |
| B11 | 2.26 R (bound/input frequency ratio) |
| B12 | 8.12 R (bound/input frequency ratio) |
| B13 | 2.67 R (bound/input frequency ratio) |
| B14 | 8.13 R (bound/input frequency ratio) |
